Results: PubChem BioAssay (Tox21)
Several values for one entry are separate records, joined by “and”; a condition that tells them apart may be missing. Equal values may be shown once. Results filed as inconclusive are left out. Where a call stands in place of a potency, no number is given. Where a structure was tested more than once in an assay, its records may differ in their call. Activity calls are given as the source filed them. Unless noted, calls follow the shape of the dose curve; as a rule, active = well fitted curve in the direction sought with a large enough effect in the repeat runs; inconclusive = weak or mixed curves; inactive = no such curve, though single readings can be large; an effect the other way counts as inactive or inconclusive.

What was measured:
[1] = qHTS assay to identify small molecule agonists of the estrogen receptor alpha (ER-alpha) signaling pathway in the presence of an antagonist - cell viability counter screen (AID 1259386);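 also: cells exposed to compounds for 22 h at 37 °C before the viability read; nearly all actives have a fitted effect of over 30% in size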; also: potency is read from the fitted curve at half-maximal effect
Outline: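 Viability counter screen using VM7Luc4E2 (full-length ER-alpha, four ERE-luciferase). The cells were treated with compounds alongside ICI-182,780 10.0nM for 22hr, and live-cell protease fluorescence was quantified with CellTiter-Fluor.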

[2] = molecular target: Progesterone receptor (Homo sapiens) (UniProt P06401); assay: qHTS assay to identify small molecule agonists of the progesterone receptor (PR) signaling pathway (AID 1346784; calls by dose curve; also: nearly all actives have a fitted effect of over 30% in size)
Progesterone receptor (Homo sapiens), sequence (P06401 whole entry, looked up): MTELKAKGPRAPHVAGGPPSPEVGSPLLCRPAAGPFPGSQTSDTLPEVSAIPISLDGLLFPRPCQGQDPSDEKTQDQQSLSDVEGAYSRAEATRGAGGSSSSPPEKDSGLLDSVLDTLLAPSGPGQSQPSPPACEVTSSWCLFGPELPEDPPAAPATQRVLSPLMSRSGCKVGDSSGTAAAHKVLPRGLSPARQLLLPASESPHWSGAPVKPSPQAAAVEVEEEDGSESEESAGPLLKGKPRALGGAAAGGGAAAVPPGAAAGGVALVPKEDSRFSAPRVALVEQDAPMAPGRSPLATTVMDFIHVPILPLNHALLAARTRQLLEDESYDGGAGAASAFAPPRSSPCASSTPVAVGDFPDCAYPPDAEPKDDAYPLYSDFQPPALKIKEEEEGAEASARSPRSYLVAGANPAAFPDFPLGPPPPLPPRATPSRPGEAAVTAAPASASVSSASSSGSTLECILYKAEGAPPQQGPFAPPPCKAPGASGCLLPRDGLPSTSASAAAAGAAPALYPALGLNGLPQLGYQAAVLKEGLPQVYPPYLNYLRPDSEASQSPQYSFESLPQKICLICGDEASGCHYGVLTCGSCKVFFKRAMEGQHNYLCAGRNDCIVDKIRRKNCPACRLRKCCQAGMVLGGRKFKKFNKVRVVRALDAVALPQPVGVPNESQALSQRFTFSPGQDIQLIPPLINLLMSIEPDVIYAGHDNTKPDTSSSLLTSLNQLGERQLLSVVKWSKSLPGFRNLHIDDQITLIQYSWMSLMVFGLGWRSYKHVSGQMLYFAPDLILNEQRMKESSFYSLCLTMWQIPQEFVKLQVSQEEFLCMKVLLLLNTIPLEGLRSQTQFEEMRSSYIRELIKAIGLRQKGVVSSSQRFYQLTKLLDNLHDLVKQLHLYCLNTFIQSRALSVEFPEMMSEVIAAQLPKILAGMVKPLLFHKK
Outline: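 Cells (PR-UAS-bla HEK 293T, GripTite) were plated in assay medium containing 2% charcoal-stripped FBS and incubated 6 hr. Test compounds in DMSO were added for 16 hr at 37C. FRET substrate was then loaded for 2 hr at room temperature before fluorescence reading.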

[3] = molecular target: Progesterone receptor (Homo sapiens) (UniProt P06401); assay: qHTS assay to identify small molecule antagonists of the progesterone receptor (PR) signaling pathway (AID 1346795; active = well fitted inhibition curve with a large enough effect in the signal ratio in the repeat runs, not every such curve was filed as active; the % refers to the signal ratio)
Outline: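 Antagonist mode: compounds tested against 1 nM (final) promegestone stimulation in HEK293T cells expressing PR-UAS-bla reporter, 16 hr at 37C, 5% CO2; beta-lactamase activity detected via B/G FRET substrate after 2 hr at room temperature.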

[4] = qHTS assay to identify small molecule antagonists of the progesterone receptor (PR) signaling pathway - cell viability counter screen (AID 1346798); also: series mostly up to about 92 µM; nearly all actives have a fitted effect of over 50% in size
Outline: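 Counter screen for cytotoxicity: viability of PR-UAS-bla HEK293T cells was measured with CellTiter-Glo luminescence following 16 hr compound exposure in the presence of R5020.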

[5] = qHTS assay to identify small molecule agonists of the progesterone receptor (PR) signaling pathway - cell viability counter screen (AID 1346799; calls by dose curve; also: nearly all actives have a fitted effect of over 45% in size)
Outline: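 Cells (PR-UAS-bla HEK293T) are plated at 3,000/well in 2% charcoal-stripped FBS medium, rested 6 hr, dosed and incubated 16 hr at 37C. CellTiter-Glo is then added and luminescence measured after 30 min at room temperature.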

[6] = qHTS assay to identify small molecule antagonists of the TGF-beta/Smad signaling pathway - cell viability counter screen (AID 1346824); also: nearly all actives have a fitted effect of over 50% in size
Outline: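 SBE-bla HEK 293T cells, incubated overnight, then compound plus 0.25 ng/mL TGF-beta1 (stock added) for 5 hr at 37 C. Viability was read in the same wells by CellTiter-Glo luminescence after 30 min at room temperature.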

[7] = qHTS assay to identify small molecule agonists of the TGF-beta/Smad signaling pathway (AID 1346859; active = well fitted activation curve with a large enough effect in the signal ratio in the repeat runs, not every such curve was filed as active; the % refers to the signal ratio; also: series mostly up to about 77 µM)
Outline: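 Reporter line: HEK 293T with stably integrated SBE-controlled beta-lactamase. Compound exposure lasts 5 hr at 37 C and 5% CO2; substrate loading follows for 2 hr at room temperature, with emission read at 460 and 530 nm.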

[8] = molecular target: Thyrotropin-releasing hormone receptor (Homo sapiens) (UniProt P34981); assay: qHTS assay to identify small molecule antagonists of the thyrotropin-releasing hormone receptor (TRHR) signaling pathway (AID 1346877; active = well fitted inhibition curve with a large enough effect in the repeat runs, not every such curve was filed as active; also: series mostly up to about 51 µM)
Thyrotropin-releasing hormone receptor (Homo sapiens), sequence (P34981 whole entry, looked up): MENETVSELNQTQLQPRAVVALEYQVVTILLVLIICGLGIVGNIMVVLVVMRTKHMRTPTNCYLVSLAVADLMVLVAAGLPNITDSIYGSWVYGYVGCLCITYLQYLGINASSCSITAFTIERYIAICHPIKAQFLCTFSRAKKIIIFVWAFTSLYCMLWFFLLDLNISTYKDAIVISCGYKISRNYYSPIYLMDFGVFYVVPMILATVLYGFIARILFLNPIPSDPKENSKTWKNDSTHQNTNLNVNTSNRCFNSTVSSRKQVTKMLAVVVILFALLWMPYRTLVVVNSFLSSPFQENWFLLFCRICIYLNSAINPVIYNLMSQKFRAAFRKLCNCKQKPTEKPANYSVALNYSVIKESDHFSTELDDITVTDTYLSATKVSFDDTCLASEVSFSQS
Outline: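 Following an 18 h incubation at 37 °C and a 2 h calcium dye load, TRHR-HEK293 cells were exposed to compound (5 min, room temperature) and challenged with TRH, 1 nM final.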

[9] = molecular target: Thyrotropin-releasing hormone receptor (Homo sapiens) (UniProt P34981); assay: qHTS assay to identify small molecule agonists of the thyrotropin-releasing hormone receptor (TRHR) signaling pathway (AID 1346891; calls by dose curve;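 also: HEK293 cells expressing TRHR with calcium dye readout; series mostly up to about 58 µM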)
Outline: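 Cells: TRHR-Hek293, seeded and incubated 18 h. Dye loading: 2 h at 37 °C. Compound added from DMSO stock by pin tool. Read-out: kinetic calcium fluorescence over 3 min.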

[10] = Human pregnane X receptor (PXR) small molecule agonists, qHTS cell viability counter screen (AID 1346977); also: nearly all actives have a fitted effect of over 50% in size; also: potency is read from the fitted curve at half-maximal effect
Outline: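 Cytotoxicity counter screen run in the same wells as the PXR luciferase assay, using PXR-Luc HepG2 cells in charcoal-stripped serum medium. Viability: CellTiter-Fluor fluorescence after 24hr compound treatment.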

[11] = Caspase-3/7 induction in HepG2 cells by small molecules, qHTS assay (AID 1346978); also: nearly all actives have a fitted effect of over 15% in size; also: potency is read from the fitted curve at half-maximal effect
Outline: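 Wild-type HepG2 cells, 2,000/well, settled 5 hr at 37 C and 5% CO2, then compound-treated for 17 hr; caspase-3/7 activity read by luminescent Caspase-Glo 3/7 after 30 min at room temperature.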

[12] = Caspase-3/7 induction in CHO-K1 cells by small molecules, qHTS cell viability counter screen (AID 1346979); also: nearly all actives have a fitted effect of over 35% in size; also: potency is read from the fitted curve at half-maximal effect
Outline: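 Cytotoxicity counter screen run in parallel with the caspase-3/7 assay: CHO-K1 cells, 16hr compound treatment at 37C, then CellTiter-Fluor for 1hr before fluorescence reading.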

[13] = Caspase-3/7 induction in CHO-K1 cells by small molecules, qHTS assay (AID 1346980); also: nearly all actives have a fitted effect of over 15% in size
Outline: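 Wild-type CHO-K1 cells exposed to compounds for 17hr at 37 C, 5% CO2. Caspase-3/7 activity then measured by Caspase-Glo 3/7 luminescence after 30min at room temperature.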

[14] = Caspase-3/7 induction in HepG2 cells by small molecules, qHTS cell viability counter screen (AID 1346981); also: nearly all actives have a fitted effect of over 30% in size; also: potency is read from the fitted curve at half-maximal effect
Outline: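 Viability determined by CellTiter-Fluor fluorescence in HepG2 wells also used for the luminescent Caspase-Glo 3/7 read. Compounds were present for 16 hr at 37 C, 5% CO2 before reagent addition.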

[15] = molecular target: Nuclear receptor subfamily 1 group I member 2 (Homo sapiens) (UniProt O75469); assay: Human pregnane X receptor (PXR) small molecule agonists, qHTS assay (AID 1346982); also: nearly all actives have a fitted effect of over 35% in size; also: potency is read from the fitted curve at half-maximal effect
Nuclear receptor subfamily 1 group I member 2 (Homo sapiens), sequence (O75469 whole entry, looked up): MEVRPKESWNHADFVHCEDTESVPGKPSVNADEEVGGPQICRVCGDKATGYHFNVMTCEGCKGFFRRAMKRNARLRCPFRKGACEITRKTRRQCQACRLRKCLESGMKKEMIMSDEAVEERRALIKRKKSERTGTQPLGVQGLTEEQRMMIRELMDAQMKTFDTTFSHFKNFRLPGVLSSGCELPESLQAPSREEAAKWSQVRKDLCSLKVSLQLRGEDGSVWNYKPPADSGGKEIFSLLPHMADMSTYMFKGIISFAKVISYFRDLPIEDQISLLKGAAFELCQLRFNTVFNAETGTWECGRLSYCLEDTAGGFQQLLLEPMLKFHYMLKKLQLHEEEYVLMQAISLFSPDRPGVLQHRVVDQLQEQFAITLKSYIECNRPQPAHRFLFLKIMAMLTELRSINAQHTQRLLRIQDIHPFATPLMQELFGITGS
Outline: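 Compound-induced hPXR transactivation of a CYP3A4 luciferase reporter was scored in HepG2 PXR-Luc cells over 24 hr at 37 C, 5% CO2, by luminescence.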

[16] = molecular target: Nuclear receptor subfamily 1 group I member 2 (Rattus norvegicus) (UniProt Q9R1A7); assay: Rat pregnane X receptor (rPXR) activation by small molecules, qHTS assay (AID 1346983); conditions: rPXR luciferase reporter cells, One-Glo luminescence, 24 h; stronger effect = higher value; also: nearly all actives have a fitted effect of over 20% in size
Nuclear receptor subfamily 1 group I member 2 (Rattus norvegicus), sequence (Q9R1A7 whole entry, looked up): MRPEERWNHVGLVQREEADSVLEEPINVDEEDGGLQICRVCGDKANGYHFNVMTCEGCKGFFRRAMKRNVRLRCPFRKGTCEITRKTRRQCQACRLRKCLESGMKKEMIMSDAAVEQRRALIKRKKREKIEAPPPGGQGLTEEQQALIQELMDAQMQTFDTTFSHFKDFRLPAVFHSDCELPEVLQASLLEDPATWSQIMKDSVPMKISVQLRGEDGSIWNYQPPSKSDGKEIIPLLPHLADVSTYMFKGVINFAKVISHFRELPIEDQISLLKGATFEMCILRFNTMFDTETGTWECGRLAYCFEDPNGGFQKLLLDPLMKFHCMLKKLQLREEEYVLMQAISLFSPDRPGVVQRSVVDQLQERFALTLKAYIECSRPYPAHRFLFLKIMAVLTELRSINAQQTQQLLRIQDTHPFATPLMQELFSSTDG
Outline: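 Cell-based rPXR activation assay: rPXR cells, 2,000 per well, rested 5hr at 37 C, then exposed to compounds in DMSO for 24 hr at 37 C. Luciferase activity read by One-Glo luminescence after 30 min at room temperature.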

[17] = molecular target: Nuclear receptor subfamily 1 group I member 2 (Homo sapiens) (UniProt O75469); assay: CYP3A4 induction through human pregnane X receptor (PXR) by small molecules, qHTS assay (AID 1346984); also: nearly all actives have a fitted effect of over 40% in size
Outline: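 Readings come from a luciferase reporter: DPX-2 cells, which are HepG2 cotransfected with PXR and a CYP3A4-promoter construct, were exposed to test compounds for 24 h at 37C before One-Glo detection.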

[18] = molecular target: Cytochrome P450 2D6 (Homo sapiens) (UniProt P10635); assay: Cytochrome P450 Family 2 Subfamily D Member 6 (CYP2D6) small molecule antagonists: luciferase reporter qHTS assay (AID 1671196); also: nearly all actives have a fitted effect of over 50% in size; also: potency is read from the fitted curve at half-maximal effect
Cytochrome P450 2D6 (Homo sapiens), sequence (P10635 whole entry, looked up): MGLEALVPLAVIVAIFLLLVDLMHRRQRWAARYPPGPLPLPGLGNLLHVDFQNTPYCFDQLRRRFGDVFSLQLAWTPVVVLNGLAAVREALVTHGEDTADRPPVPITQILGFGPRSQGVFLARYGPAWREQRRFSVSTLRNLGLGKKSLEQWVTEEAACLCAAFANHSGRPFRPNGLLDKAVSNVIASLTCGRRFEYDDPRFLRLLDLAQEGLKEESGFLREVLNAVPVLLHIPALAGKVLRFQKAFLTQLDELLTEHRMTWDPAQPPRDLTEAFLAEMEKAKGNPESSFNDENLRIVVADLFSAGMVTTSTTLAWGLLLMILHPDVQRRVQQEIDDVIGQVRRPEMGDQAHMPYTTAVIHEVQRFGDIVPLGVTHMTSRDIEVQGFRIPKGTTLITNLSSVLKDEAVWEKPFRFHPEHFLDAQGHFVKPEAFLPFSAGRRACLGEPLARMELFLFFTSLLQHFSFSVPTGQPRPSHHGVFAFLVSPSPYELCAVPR
Outline: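 Each well received CYP2D6 with its proluciferin substrate and chemical, sat 10 min, then got NADPH regeneration solution for 1 h at room temperature. Luminescence in RLU served as the activity measure.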

[19] = molecular target: Cytochrome P450 2C19 (Homo sapiens) (UniProt P33261); assay: Cytochrome P450 Family 2 Subfamily C Member 19 (CYP2C19) small molecule antagonists: luciferase reporter qHTS assay (AID 1671197); also: nearly all actives have a fitted effect of over 65% in size; also: potency is read from the fitted curve at half-maximal effect
Cytochrome P450 2C19 (Homo sapiens), sequence (P33261 whole entry, looked up): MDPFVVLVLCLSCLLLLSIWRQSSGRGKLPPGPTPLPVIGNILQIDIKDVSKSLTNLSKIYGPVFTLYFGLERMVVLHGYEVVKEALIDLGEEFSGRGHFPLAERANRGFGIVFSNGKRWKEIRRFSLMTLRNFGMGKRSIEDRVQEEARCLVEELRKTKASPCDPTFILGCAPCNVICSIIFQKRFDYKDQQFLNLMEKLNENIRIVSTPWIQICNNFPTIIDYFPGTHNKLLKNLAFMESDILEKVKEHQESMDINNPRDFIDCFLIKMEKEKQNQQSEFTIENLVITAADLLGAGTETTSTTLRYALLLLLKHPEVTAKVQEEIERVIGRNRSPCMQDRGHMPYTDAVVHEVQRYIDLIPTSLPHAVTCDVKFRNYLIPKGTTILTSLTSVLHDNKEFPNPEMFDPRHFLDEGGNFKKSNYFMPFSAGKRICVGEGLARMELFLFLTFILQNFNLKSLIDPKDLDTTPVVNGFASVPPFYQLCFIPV
Outline: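 First, compounds are pinned into enzyme-substrate mix and held 10 min at room temperature. Second, NADPH regeneration solution is added and plates incubate 1 h at 37C. Third, detection reagent is added and luminescence read after 20 min.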

[20] = qHTS assay to identify small molecule agonists of the TGF-beta/Smad signaling pathway - cell viability counter screen (AID 1346829); also: top concentration of the series differs between compounds; nearly all actives have a fitted effect of over 45% in size
Outline: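 HEK 293T SBE-bla line, 5 hr compound exposure at 37 C, multiplexed CellTiter-Glo viability read by luminescence.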

SMILES | Potency [1] | Potency [2] | outcome [3] | Potency [4] | Potency [5] | outcome [6] | outcome [7] | outcome [8] | outcome [9] | Potency [10] | Potency [11] | Potency [12] | outcome [13] | Potency [14] | Potency [15] | max activation [16] | outcome [17] | Potency [18] | Potency [19] | Potency [20]
COc1ccc2[nH]cc(CCNC(C)=O)c2c1 | inactive | inactive | inactive | inactive | inactive | inactive | inactive | inactive | inactive | inactive | inactive | inactive | inactive | inactive | 62.1 µM (active) | – | – | – | – | –
Cc1cc(=O)[nH]c(=S)[nH]1 | inactive | inactive | inactive | inactive | inactive | inactive | inactive | inactive | inactive | inactive | inactive | inactive | inactive | inactive | – | -8.17% (inactive) | inactive | inactive | inactive | –
Nc1ccc(S(=O)(=O)c2ccc(N)cc2)cc1 | inactive | inactive | inactive | inactive | inactive | inactive | inactive | inactive | inactive | – | inactive | inactive | inactive | inactive | – | – | – | inactive | – | inactive
O=C1CN(/N=C/c2ccc([N+](=O)[O-])o2)C(=O)N1 | 30.5 µM (active) and 54.5 µM (active) and 18.8 µM (active) | inactive | inactive | inactive | inactive | inactive | inactive | inactive | inactive | 27.2 µM (active) and 68.6 µM (active) and 26.6 µM (active) | inactive | 60.9 µM (active) and 68.6 µM (active) and 33.5 µM (active) | inactive | 48.4 µM (active) and 61.1 µM (active) and 29.8 µM (active) | – | -5.45% (inactive) | inactive | inactive | 79.4 µM (active) and inactive | inactive
O=S(=O)(O)c1ccc2cc(O)ccc2c1 | inactive | inactive | inactive | inactive | inactive | inactive | inactive | inactive | inactive | inactive | inactive | inactive | inactive | inactive | inactive | – | – | inactive | inactive and 71.6 µM (active) and 79.6 µM (active) | –
NC(=O)NC1NC(=O)NC1=O (centres undefined) | inactive | inactive | inactive | inactive | inactive | inactive | inactive | inactive | inactive | – | inactive | inactive | inactive | inactive | – | -1.54% (inactive) | – | 35.2 µM (active) and inactive | inactive | inactive
CCCCOC(=O)CC(CC(=O)OCCCC)(OC(C)=O)C(=O)OCCCC | inactive | inactive | inactive | inactive | inactive | inactive | inactive | inactive | inactive | – | inactive | inactive | inactive | inactive | – | 0.822% (inactive) | – | inactive | 2.19 µM (active) and 4.04 µM (active) and 3.56 µM (active) | inactive
O=C(O)c1cccnc1 | inactive | inactive | inactive | inactive | inactive | inactive | inactive | inactive | inactive | inactive | inactive | inactive | inactive | inactive | – | – | – | – | – | inactive
O=C(O)c1cccc([N+](=O)[O-])c1 | inactive | inactive | inactive | inactive | inactive | inactive | inactive | inactive | inactive | – | inactive | inactive | inactive | inactive | – | – | – | inactive | inactive | inactive
CC(C)[C@@H]1CC[C@@H](C)C[C@H]1O | inactive | inactive | inactive | inactive | inactive | inactive | inactive | inactive | inactive | inactive | 69.5 µM (active) and inactive | inactive | inactive | inactive | – | -1.21% (inactive) | inactive | inactive | inactive | inactive
N=C(N)c1ccc(OCCCCCOc2ccc(C(=N)N)cc2)cc1 | inactive | inactive | inactive | inactive | inactive | inactive | inactive | inactive | inactive | inactive | inactive | 54.2 µM (active) and inactive | inactive | inactive | 68.2 µM (active) and 32.8 µM (active) and inactive | – | – | – | inactive | inactive
O=C1NC(=O)c2ccccc21 | inactive | inactive | inactive | inactive | inactive | inactive | inactive | – | – | inactive | inactive | inactive | inactive | inactive | – | – | – | inactive | inactive | inactive
COc1c2occc2cc2ccc(=O)oc12 | inactive | inactive | inactive | inactive | inactive | inactive | inactive | – | – | – | inactive | inactive | inactive | inactive | – | – | – | – | – | inactive
OC(Cn1cncn1)(Cn1cncn1)c1ccc(F)cc1F | inactive | inactive | inactive | inactive | inactive | inactive | inactive | – | – | – | – | inactive | inactive | inactive | – | -1.17% (inactive) | inactive | 22.7 µM (active) and inactive | – | inactive
CNC[C@H](O)c1cccc(O)c1 | inactive | inactive | inactive | inactive | inactive | inactive | inactive | – | – | – | inactive | inactive | inactive | inactive | – | -0.862% (inactive) | – | – | – | inactive
